Measurements: PubChem BioAssay (Tox21)
Inconclusive results are not listed. The source made the active and inactive calls. Unless noted, the call rests on the fitted dose curve.

Columns and labels:
[1] = biological target: Estrogen receptor (Homo sapiens) (UniProt P03372); assay: qHTS assay to identify small molecule agonists of the estrogen receptor alpha (ER-alpha) signaling pathway in the presence of an antagonist (AID 1259383); further: top concentration of the series differs between compounds; nearly all actives have a fitted effect of over 15% in size
How it was run: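 In VM7Luc4E2 cells, 4,000 per well, compounds at 15 concentrations were co-incubated 22hr at 37C with 10.0nM final ICI-182,780. Luminescence from the stably transfected 4×ERE-luciferase reporter was recorded 30min after ONE-Glo addition.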

[2] = qHTS assay to identify small molecule agonists of the estrogen receptor alpha (ER-alpha) signaling pathway in the presence of an antagonist - cell viability counter screen (AID 1259386; active means well fitted curve in the direction sought with a large enough effect in the repeat runs; an effect the other way counts as inactive or inconclusive;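 further: series mostly up to about 92 µM; cells exposed to compounds for 22 h at 37 °C before the viability read; nearly all actives have a fitted effect of over 30% in size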)
How it was run: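 Fluorescent CellTiter-Fluor viability signal from VM7Luc4E2 cells, with the reagent added during the final hour of a 22hr compound exposure at 37C in the presence of 10.0nM ICI-182,780.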

[3] = biological target: Progesterone receptor (Homo sapiens) (UniProt P06401); assay: qHTS assay to identify small molecule agonists of the progesterone receptor (PR) signaling pathway (AID 1346784); further: nearly all actives have a fitted effect of over 30% in size
How it was run: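 Cells (PR-UAS-bla HEK 293T, GripTite) were plated in assay medium containing 2% charcoal-stripped FBS and incubated 6 hr. Test compounds in DMSO were added for 16 hr at 37C. FRET substrate was then loaded for 2 hr at room temperature before fluorescence reading.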

[4] = biological target: Progesterone receptor (Homo sapiens) (UniProt P06401); assay: qHTS assay to identify small molecule antagonists of the progesterone receptor (PR) signaling pathway (AID 1346795; active means well fitted inhibition curve with a large enough effect in the signal ratio in the repeat runs, not every such curve was filed as active; the % refers to the signal ratio)
How it was run: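 Antagonist mode: compounds tested against 1 nM (final) promegestone stimulation in HEK293T cells expressing PR-UAS-bla reporter, 16 hr at 37C, 5% CO2; beta-lactamase activity detected via B/G FRET substrate after 2 hr at room temperature.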

[5] = qHTS assay to identify small molecule antagonists of the progesterone receptor (PR) signaling pathway - cell viability counter screen (AID 1346798; active means well fitted curve in the direction sought with a large enough effect in the repeat runs; an effect the other way counts as inactive or inconclusive; further: series mostly up to about 92 µM; nearly all actives have a fitted effect of over 50% in size)
How it was run: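 Counter screen for cytotoxicity: viability of PR-UAS-bla HEK293T cells was measured with CellTiter-Glo luminescence following 16 hr compound exposure in the presence of R5020.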

[6] = qHTS assay to identify small molecule agonists of the progesterone receptor (PR) signaling pathway - cell viability counter screen (AID 1346799); further: nearly all actives have a fitted effect of over 45% in size
How it was run: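 Cells (PR-UAS-bla HEK293T) are plated at 3,000/well in 2% charcoal-stripped FBS medium, rested 6 hr, dosed and incubated 16 hr at 37C. CellTiter-Glo is then added and luminescence measured after 30 min at room temperature.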

[7] = qHTS assay to identify small molecule antagonists of the TGF-beta/Smad signaling pathway - cell viability counter screen (AID 1346824; active means well fitted curve in the direction sought with a large enough effect in the repeat runs; an effect the other way counts as inactive or inconclusive; further: nearly all actives have a fitted effect of over 50% in size)
How it was run: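 Cytotoxicity counter-screen run in the same wells as the beta-lactamase Smad reporter read: CellTiter-Glo luminescence after 30 min at room temperature. HEK 293T SBE-bla cells had 5 hr compound exposure at 37 C with TGF-beta1 (0.25 ng/mL stock).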

[8] = qHTS assay to identify small molecule agonists of the TGF-beta/Smad signaling pathway - cell viability counter screen (AID 1346829; active means well fitted curve in the direction sought with a large enough effect in the repeat runs; an effect the other way counts as inactive or inconclusive; further: top concentration of the series differs between compounds; nearly all actives have a fitted effect of over 45% in size)
How it was run: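 Luminescence from CellTiter-Glo, read after a 30 min room-temperature incubation, gives cell viability of SBE-bla HEK 293T cells treated 5 hr with compounds at 37 C.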

[9] = qHTS assay to identify small molecule agonists or antagonists of the thyroid stimulating hormone receptor (TSHR) signaling pathway - wild type cell line counter screen (AID 1259384)
How it was run: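 Counter screen in untransfected Hek293: compounds (15-point titration, triplicate) plus phosphodiesterase inhibitor Ro20-1724 added after 18 h plating; 30 min RT. Intracellular cAMP via competitive d2/cryptate immunoassay, 1 h incubation.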

[10] = biological target: Thyrotropin receptor (Homo sapiens) (UniProt P16473); assay: qHTS assay to identify small molecule antagonists of the thyroid stimulating hormone receptor (TSHR) signaling pathway (AID 1259385); further: nearly all actives have a fitted effect of over 20% in size
How it was run: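 Antagonist mode: compound-treated TSHR-expressing HEK293 cells were stimulated with 1.5 ng/mL TSH (final) in presence of Ro20-1724 for 30 min at RT. HTRF cAMP detection after 1 h; each compound tested at 15 concentrations, triplicate.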
On the % scale 0 is the no-effect control and ±100 the full control effect.

Chain of Estrogen receptor (Homo sapiens) (P03372 whole entry, looked up): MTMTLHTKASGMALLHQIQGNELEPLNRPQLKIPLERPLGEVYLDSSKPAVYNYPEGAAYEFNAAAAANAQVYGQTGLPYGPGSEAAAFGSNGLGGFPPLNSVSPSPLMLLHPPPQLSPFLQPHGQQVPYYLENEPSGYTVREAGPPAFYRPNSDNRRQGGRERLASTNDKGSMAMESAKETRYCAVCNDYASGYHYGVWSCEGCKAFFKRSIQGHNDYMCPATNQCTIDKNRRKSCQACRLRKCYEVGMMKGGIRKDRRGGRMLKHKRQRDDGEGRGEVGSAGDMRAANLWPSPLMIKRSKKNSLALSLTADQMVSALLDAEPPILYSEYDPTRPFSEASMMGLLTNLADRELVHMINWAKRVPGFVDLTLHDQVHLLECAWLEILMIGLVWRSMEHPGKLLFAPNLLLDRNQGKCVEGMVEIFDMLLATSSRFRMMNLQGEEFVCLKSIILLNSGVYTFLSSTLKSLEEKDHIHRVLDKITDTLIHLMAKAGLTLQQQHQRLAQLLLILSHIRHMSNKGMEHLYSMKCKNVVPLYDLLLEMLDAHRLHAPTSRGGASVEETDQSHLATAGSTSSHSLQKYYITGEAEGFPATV
Chain of Thyrotropin receptor (Homo sapiens) (P16473 whole entry, looked up): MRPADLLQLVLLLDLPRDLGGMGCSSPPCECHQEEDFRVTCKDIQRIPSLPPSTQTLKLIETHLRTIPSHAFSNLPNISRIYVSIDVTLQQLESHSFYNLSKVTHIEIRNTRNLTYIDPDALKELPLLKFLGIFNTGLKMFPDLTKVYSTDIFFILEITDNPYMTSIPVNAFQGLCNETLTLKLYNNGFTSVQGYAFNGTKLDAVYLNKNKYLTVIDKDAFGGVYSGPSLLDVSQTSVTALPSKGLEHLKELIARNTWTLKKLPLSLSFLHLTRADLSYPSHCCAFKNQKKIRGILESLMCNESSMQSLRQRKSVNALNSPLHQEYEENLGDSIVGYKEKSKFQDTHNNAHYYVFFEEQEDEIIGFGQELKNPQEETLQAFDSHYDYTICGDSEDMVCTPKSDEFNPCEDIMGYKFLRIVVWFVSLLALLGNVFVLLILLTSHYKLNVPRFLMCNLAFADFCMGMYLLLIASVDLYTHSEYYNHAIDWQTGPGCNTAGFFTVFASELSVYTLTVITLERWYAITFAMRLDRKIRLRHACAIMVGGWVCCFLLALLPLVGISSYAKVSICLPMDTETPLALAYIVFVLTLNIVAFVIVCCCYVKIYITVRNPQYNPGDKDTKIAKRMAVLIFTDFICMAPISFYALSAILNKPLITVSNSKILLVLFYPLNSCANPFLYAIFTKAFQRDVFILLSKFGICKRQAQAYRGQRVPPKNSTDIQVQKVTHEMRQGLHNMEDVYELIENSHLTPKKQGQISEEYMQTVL
Chain of Progesterone receptor (Homo sapiens) (P06401 whole entry, looked up): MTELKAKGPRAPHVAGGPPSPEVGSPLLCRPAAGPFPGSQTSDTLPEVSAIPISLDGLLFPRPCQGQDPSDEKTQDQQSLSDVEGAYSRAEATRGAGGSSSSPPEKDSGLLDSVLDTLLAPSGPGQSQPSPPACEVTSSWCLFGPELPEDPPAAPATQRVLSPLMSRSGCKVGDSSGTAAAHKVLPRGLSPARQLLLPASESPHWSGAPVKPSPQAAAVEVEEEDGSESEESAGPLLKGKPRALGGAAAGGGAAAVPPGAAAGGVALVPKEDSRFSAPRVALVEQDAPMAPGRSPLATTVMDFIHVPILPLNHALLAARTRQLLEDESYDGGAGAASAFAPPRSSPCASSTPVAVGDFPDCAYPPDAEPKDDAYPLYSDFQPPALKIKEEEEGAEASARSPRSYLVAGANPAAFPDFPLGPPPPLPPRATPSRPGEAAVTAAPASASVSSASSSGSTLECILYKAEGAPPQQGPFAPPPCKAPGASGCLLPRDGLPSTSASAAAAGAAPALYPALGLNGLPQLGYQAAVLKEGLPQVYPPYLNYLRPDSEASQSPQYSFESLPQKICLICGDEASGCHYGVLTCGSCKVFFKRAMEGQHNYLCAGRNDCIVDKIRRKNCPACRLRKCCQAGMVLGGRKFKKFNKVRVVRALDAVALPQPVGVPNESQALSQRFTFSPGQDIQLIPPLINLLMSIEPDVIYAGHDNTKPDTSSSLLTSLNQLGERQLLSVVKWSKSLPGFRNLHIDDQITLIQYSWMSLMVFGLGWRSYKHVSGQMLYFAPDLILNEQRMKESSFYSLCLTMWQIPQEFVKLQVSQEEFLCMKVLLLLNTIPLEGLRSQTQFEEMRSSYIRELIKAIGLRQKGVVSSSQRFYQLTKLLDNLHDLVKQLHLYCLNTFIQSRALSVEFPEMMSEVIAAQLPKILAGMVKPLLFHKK

Cn1nnc2c(C(N)=O)ncn2c1=O
inactive: Potency [1] | outcome [2] | Potency [3] | Potency [4] | outcome [5] | outcome [6] | outcome [7] | outcome [8]

C=CCN1C[C@H](C(=O)N(CCCN(C)C)C(=O)NCC)C[C@@H]2c3cccc4[nH]cc(c34)C[C@H]21
inactive: Potency [1] | outcome [9] | Potency [3] | Potency [4] | outcome [5] | outcome [7] | outcome [8]

O=C[O][Al]([O]C=O)[O]C=O
inactive: Potency [1] | outcome [10] | Potency [3] | Potency [4] | outcome [5] | outcome [6] | outcome [7] | outcome [8]

CCNC(=O)NCc1cccc(Cl)c1
inactive: Potency [1] | outcome [10] | outcome [2] | Potency [3] | Potency [4] | outcome [5] | outcome [6] | outcome [7] | outcome [8]

CCCCCCCCCCCCCCCCCCOCCO
inactive: activation [1] -1.02% [at 19 µM] | activity change, negative = inhibition [10] -0.175% [at 19 µM] | activity change, negative = cytotoxicity [2] 0.983% [at 19 µM] | activation [3] 3.24% [at 19 µM] | activity change, negative = inhibition [4] -1.49% [at 18.9 µM] | viability change, negative = cytotoxic [7] -1.95% [at 15.8 µM] | activity change, negative = cytotoxicity [8] -6.94% [at 15.8 µM]

COc1cc(/C=C/C(N)=O)cc(OC)c1OC
inactive: Potency [1] | outcome [10] | outcome [2] | Potency [3] | Potency [4] | outcome [5] | outcome [6] | outcome [7] | outcome [8]

CC(C)COC(=O)c1ccccc1
inactive: Potency [1] | outcome [10] | outcome [2] | Potency [3] | outcome [7] | outcome [8]

C=CCCCCCCCCC(=O)OCCCC
inactive: Potency [1] | outcome [10] | outcome [2] | Potency [3] | outcome [6] | outcome [7] | outcome [8]

CO/N=C(/C(=O)N[C@@H]1C(=O)N2C(C(=O)[O-])=C(C[n+]3ccn4ncccc43)CS[C@H]12)c1nsc(N)n1
inactive: Potency [1] | outcome [10] | Potency [3] | Potency [4] | outcome [5] | outcome [6] | outcome [7] | outcome [8]

CC(C)(CO)C(O)C(=O)NCCCO (centres undefined)
inactive: Potency [1] | outcome [10] | outcome [2] | Potency [4] | outcome [5] | outcome [6] | outcome [7] | outcome [8]

COC(=O)c1ccccc1C(=O)O
inactive: Potency [1] | outcome [10] | Potency [3] | Potency [4] | outcome [5] | outcome [6] | outcome [7] | outcome [8]

C=CC/C=C/C
inactive: Potency [1] | outcome [9] | outcome [10] | outcome [5] | outcome [6] | outcome [7] | outcome [8]

NCCOCCN
inactive: Potency [1] | outcome [10] | outcome [2] | Potency [3] | outcome [6] | outcome [7] | outcome [8]

COC(=O)/C=C\C(=O)O
inactive: Potency [1] | outcome [10] | outcome [2] | Potency [3] | Potency [4] | outcome [5] | outcome [6] | outcome [7] | outcome [8]

CC(=O)C1C(=O)C=C(C)OC1=O (centres undefined)
inactive: Potency [1] | outcome [10] | Potency [3] | outcome [5] | outcome [6] | outcome [7] | outcome [8]

COC(=O)CCCCC(=O)O
inactive: Potency [1] | outcome [10] | Potency [3] | outcome [5] | outcome [6] | outcome [7] | outcome [8]

C=C(C)[C@@H]1CC=C(C)CC1
inactive: Potency [1] | outcome [2] | Potency [3] | Potency [4] | outcome [5] | outcome [6] | outcome [7] | outcome [8]

CC1(C)Cc2cccc(N)c2O1
inactive: Potency [1] | outcome [10] | outcome [2] | Potency [4] | outcome [5] | outcome [6] | outcome [7] | outcome [8]

CN(C)CCN(C)CCO
inactive: Potency [1] | outcome [10] | outcome [2] | Potency [3] | Potency [4] | outcome [5] | outcome [6] | outcome [7] | outcome [8]

Cc1ncc([N+](=O)[O-])n1CC(C)O (centres undefined)
inactive: Potency [1] | outcome [2] | Potency [3] | Potency [4] | outcome [5] | outcome [6] | outcome [7] | outcome [8]

CCO[Si](CC)(OCC)OCC
inactive: Potency [1] | outcome [9] | outcome [10] | outcome [5] | outcome [6] | outcome [7] | outcome [8]

CCCc1ccc(O)cc1
inactive: Potency [1] | outcome [10] | outcome [2] | Potency [3] | outcome [5] | outcome [6] | outcome [7] | outcome [8]

CC1=C(O)C(=O)C(C)O1 (centres undefined)
inactive: Potency [1] | outcome [10] | outcome [2] | outcome [5] | outcome [6] | outcome [7] | outcome [8]

C[C@H]1[C@@H](c2ccccc2)NC(=O)N1C
inactive: Potency [1] | outcome [10] | outcome [2] | Potency [3] | Potency [4] | outcome [5] | outcome [6] | outcome [7] | outcome [8]

CCCCOC(=O)[C@H](C)O
inactive: Potency [1] | outcome [10] | outcome [2] | Potency [3] | Potency [4] | outcome [6] | outcome [7] | outcome [8]
